# Screening data as filed in PubChem.
# BoNT F protease: inhibitors of Botulinum neurotoxin F light chain protease. Multiplex microsphere protease cleavage assay, flow cytometry. AID 588497. 360,000 tested, 0.22% active. inhibition, % at 10 µM; in the data active = inhibition above about 35%, passing the limit was not always enough; inconclusive = no clear call, values can overlap the other calls; also: plate controls were buffer without enzyme for full effect and enzyme alone for no effect
# Anthrax LF inh2: blocks Bacillus anthracis lethal factor protease; P15917; multiplex microsphere protease cleavage assay, LF; inhibition, % at 10 µM; 360,000 tested, 0.12% active; also: plate controls were buffer without enzyme for full effect and enzyme alone for no effect
# Autofluor counter: flagged as autofluorescent in microsphere protease counterscreen. compound autofluorescence counterscreen, microsphere flow cytometry; hits give high values. fluorescence intensity (no concentration beside the values). 360,000 tested, 3.1% active; in the data active = fluorescence intensity above about 16000; inconclusive = no clear call, values can overlap the other calls
# BoNT A protease: BoNT A light chain protease inhibition | multiplex microsphere protease substrate cleavage, flow cytometry | inhibition, % at 10 µM | 360,000 tested, 0.17% active | AID 588499; also: plate controls were buffer without enzyme for full effect and enzyme alone for no effect
# * = called active by the depositor; u = inconclusive. This is a sample that favours compounds with a hit; in the whole collection about 3.5% have one here. Rule as the data show it, unless noted: active = inhibition above about 30%; inconclusive = no clear call, values can overlap the other calls; inactive = below that.
SMILES,BoNT F protease,Anthrax LF inh2,Autofluor counter,BoNT A protease
O=S(=O)(Nc1nccs1)c1ccc(NS(=O)(=O)c2cccs2)cc1,10,-15,19362*,6
CCSc1nc2sc3c(c2c(=O)n1-c1ccccc1)CCN(C(C)C)C3,46*,4,6785,57*
COc1ccc(-c2ccccc2C2=CC(=O)CC(C)(C)C2=O)cc1,8,22,3662,18
O=C(CSc1nnnn1-c1cccc2ccccc12)Nc1ccc(N2CCOCC2)c(Cl)c1,1,-7,16201*,0
COC(=O)c1ccc(/C=C/C(=O)c2ccc(OC)cc2)cc1,1,0,22281*,0
CCCCN1C(=O)C(CC(=O)NCCN2CCOCC2)CC(C(=O)N(CC)CC)=C1C (configuration not stated),-2,2,3434,0
CN(C)CCN1CCN(C2CN(Cc3ccc(F)cc3)S(=O)(=O)C2)CC1 (configuration not stated),-2,-14,4205,0
O=C(NCc1ccc2c(c1)OCO2)c1cccc([N+](=O)[O-])c1,2,0,2511,0
O=C(CN1C(=O)c2ccccc2S1(=O)=O)NCc1ccc(F)cc1,0,0,4998,2
COc1cccc(OCCCn2cc(/C=C3/C(=N)N4C=C(C)SC4=NC3=O)c3ccccc32)c1,-45,5,24218*,50*
CCn1c(SCC(=O)N2CCN(c3ccccc3)CC2)nnc1-c1cc2cc(Cl)ccc2o1,0,-3,22674*,u
O=C(Cc1ccccc1[N+](=O)[O-])Nc1ccc2c(c1)OCCO2,-5,1,2455,0
COc1cccc(-c2cnc(C(O)c3cc(C)cc(C)c3)[nH]2)c1 (configuration not stated),-7,-3,4241,0
CN1CC(c2ccc(Cl)c(Cl)c2)[C@@]2(COc3ccccc3C2=O)[C@@]12C(=O)Nc1ccccc12 (some centres not stated),-4,-2,20876*,-1
Cc1ccccc1Cn1c(Cc2ccccc2)nc2ccccc21,-6,0,24142*,u
C=CCSc1ncc(C#N)c(N)n1,-3,-2,20496*,-2
CN1CCN(c2ccc([N+](=O)[O-])cc2NC(=O)c2ccccc2)CC1,-3,-4,16981*,u
COc1ccc(C(=O)OCC(N)=O)cc1[N+](=O)[O-],5,1,9464,1
O=C(Nc1ccc(N2CCN(Cc3ccccc3)CC2)cc1)c1ncn[nH]1,-13,-5,23010*,0
N#Cc1c(N)nc2c(c1-c1ccccc1)CCCC2,3,-9,21448*,u
O=C1Nc2cc(Cl)ccc2C1(N1CCNCC1)C(F)(F)F (configuration not stated),-1,-7,18877*,2
Cn1c(=O)cc(OCCCC(=O)N2CCC3(CC2)OCCO3)c2ccccc21,-11,-7,4019,-2
O=C(Nc1ccc2c(c1)CN(Cc1ccccc1O)CC2)C1CCCO1 (configuration not stated),-9,-3,6451,-2
COc1cccc(-c2cnc3c(NC(C)=O)cc(-c4cccc(C(=O)NCCN(C)C)c4)cn23)c1,-11,-10,3594,0
NC(=O)Cn1c(=O)n(CCc2ccccc2)c(=O)c2c3c(sc21)CCCC3,-5,-3,16478*,-1
SMILES,BoNT F protease,Anthrax LF inh2,Autofluor counter,BoNT A protease
CN(CC(=O)NC1CCCCC1)S(=O)(=O)c1ccc(Cl)cc1,10,8,6633,1
O=C(Cn1cc(C(F)(F)F)ccc1=O)Nc1ccc2c(c1)OCO2,1,4,3917,0
COc1ccc(-c2nnc(SCC(=O)NCc3ccco3)o2)cc1,-34,-5,11192,-5
CCOC(=O)c1nc(C)n(-c2cc(Cl)ccc2Cl)n1,2,-1,19905*,1
CC(CC(=O)NC1CCSC1=O)c1ccccc1 (configuration not stated),-13,-2,11715,-2
CCN(CC)S(=O)(=O)c1ccc(-c2nnc(SCC(=O)N3CCOCC3)o2)cc1,1,-1,10108,0
COc1ccc(-c2cc(C(=O)Nc3cccc(Cl)c3)no2)cc1,2,-3,3096,2
CCOC(=O)C1CCCN(C(=O)CSCc2ccccc2)C1 (configuration not stated),-35,0,4100,-1
O=C(Cc1ccc([N+](=O)[O-])cc1)NCc1ccncc1,1,1,4871,0
Cc1ccc(C)c(OCCCN2CCCC2)c1,0,0,21161*,-1
CCc1nc2ccc(C(=O)NCCOc3ccc(OC)cc3)cn2c1N(C)C(=O)Cc1ccccc1,0,-6,3924,0
Cc1ccc(-c2noc(CSc3nnc(Cc4cccs4)n3-c3ccccc3)n2)cc1,0,1,6099,-1
COc1ccccc1-c1csc(C(NC(C)=O)c2ccccc2)n1 (configuration not stated),-3,1,3414,0
N#CCCN(Cc1ccccc1)C(C(=O)NC1CCCCC1)c1ccnc2ccccc12 (configuration not stated),-10,-4,6069,0
N#C/C(=C/c1ccc(C(=O)O)cc1)C(=O)NCc1ccccc1,-9,-2,17589*,u
CCC(Oc1ccc(C)cc1)C(=O)Nc1ccc2c(c1)n(C)c(=O)n2C (configuration not stated),u,-2,3913,0
Cc1nc2ncnn2c(N2CCC(C(=O)NC3CCCC3)CC2)c1Cc1ccccc1,1,-1,11151,0
C[C@H](NC(=O)C1CCN(S(=O)(=O)c2ccccc2)CC1)C(=O)NC1CC1,-6,-6,3211,-1
CC(C)c1ccc(CCNC(=O)CSC(=S)N2CCCC2)cc1,u,-12,14409,-65
CC(=O)Nc1cccc(OCC(=O)Nc2ccccc2)c1,-3,-14,7096,0
Cc1cnc(NC(=O)CSc2nnc(Cc3ccccc3)o2)s1,14,-12,13021,u
c1ccc(-c2nccc(-c3ccco3)n2)nc1,-2,-2,3132,-3
Cc1cc(NC(=O)c2cnn3c(C(F)F)cc(-c4ccccc4)nc23)no1,1,-1,22272*,u
COc1cc(C)ccc1S(=O)(=O)NC(=O)C1(C)CCN1C(=O)c1ccc(C2CCCCC2)cc1 (configuration not stated),-1,7,3177,0
NC(=NCc1ccc2c(c1)OCO2)NC(=O)c1ccccc1,45*,-8,4326,6
Cc1cc(S(=O)(=O)Nc2cccnc2)c(C)s1,-5,0,4703,-1
CSc1nc2c(c(-c3ccccc3)c1C#N)CCC2,3,1,21295*,u
